An excerpt weighted towards active compounds, which were near 2.3% of everything screened.
GLD-1 RNA inh = GLD-1/TGE RNA complex disruptors, primary screen, biochemical, fluorescence polarization; Female germline-specific tumor suppressor gld-1 (Caenorhabditis elegans), Q17339; purified GLD-1 + fluorescein TGE RNA; inhibition, % at 5.96 µM; 320,000 tested, 0.44% active;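 active means percent inhibition above a per-plate cutoff, the plate mean of test compounds plus 3 SD, cut at about 30% in these data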;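 further: 0% = DMSO wells with GLD-1 and probe and 100% = wells lacking GLD-1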
Target sequence (Q17339 whole entry, looked up): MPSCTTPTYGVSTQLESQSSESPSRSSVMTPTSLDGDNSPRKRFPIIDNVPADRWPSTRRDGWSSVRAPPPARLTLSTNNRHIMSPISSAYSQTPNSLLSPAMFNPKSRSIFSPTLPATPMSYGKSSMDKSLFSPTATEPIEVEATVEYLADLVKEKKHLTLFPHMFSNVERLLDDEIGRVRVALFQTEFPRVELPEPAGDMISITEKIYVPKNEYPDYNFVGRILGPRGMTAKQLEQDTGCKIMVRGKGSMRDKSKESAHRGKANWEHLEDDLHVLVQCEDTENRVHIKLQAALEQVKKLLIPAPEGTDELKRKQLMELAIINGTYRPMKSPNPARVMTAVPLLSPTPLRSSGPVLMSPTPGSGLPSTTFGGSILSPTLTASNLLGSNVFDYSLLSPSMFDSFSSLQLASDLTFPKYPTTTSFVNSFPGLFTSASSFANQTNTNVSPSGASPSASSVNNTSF
BCLXL inh = inhibitors of human Bcl-xL, primary screen, biochemical, fluorescence polarization, HTS; inhibition, % at 10.9 µM; Bcl-2-like protein 1 (Homo sapiens), Q07817; 320,000 tested, 0.7% active; GST-Bcl-xL / FITC-Bim BH3 peptide fluorescence polarization;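 active means inhibition above the mean of all tested compounds plus 3 SD, cutoff set per campaign, cut at about 30% in these data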;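 further: 0% = DMSO wells and 100% = unlabeled Bim-BH3 peptide competitor; inhibitors lower millipolarization by displacing the labeled peptide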
Target sequence (Q07817 whole entry, looked up): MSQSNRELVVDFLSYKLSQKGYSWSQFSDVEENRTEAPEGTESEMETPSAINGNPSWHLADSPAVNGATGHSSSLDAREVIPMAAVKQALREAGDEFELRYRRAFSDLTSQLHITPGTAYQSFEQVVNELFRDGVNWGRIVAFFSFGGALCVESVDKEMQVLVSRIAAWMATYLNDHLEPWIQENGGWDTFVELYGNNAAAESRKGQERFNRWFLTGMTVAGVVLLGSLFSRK
Mcl1 Bid PPI = Mcl-1/Bid binding inhibitors, primary screen, biochemical, TR-FRET, 1536-well; Induced myeloid leukemia cell differentiation protein Mcl-1 (Homo sapiens), Q07820; TR-FRET Mcl-1/Bid-Dy647 peptide binding; inhibition, % at 21.7 µM; 220,000 tested, 0.97% active; AID 1021, 2008;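 active means compounds that cut the binding signal by more than half at the single screening dose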;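 further: His-tagged Mcl-1 with europium anti-His antibody binding Bid BH3 peptide; 0% = Mcl-1 plus peptide wells and 100% = peptide-only wells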
Bim-Mcl-1 = inhibitors of Bim peptide binding to Mcl-1, primary screen, biochemical, bead-based flow cytometry, multiplex | inhibition, % at 10 µM | Induced myeloid leukemia cell differentiation protein Mcl-1 (Homo sapiens), Q07820 | AID 1009, 2008 | Bim peptide-Mcl-1 binding | 190,000 tested, 0.1% active; in the data active means inhibition above about 40%;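 further: 0% = no compound tracer wells and 100% = peptide blocker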
Mcl1-Noxa inh = Mcl-1/Noxa binding inhibitors, primary screen, biochemical, TR-FRET, 1536-well. 220,000 tested, 1.5% active. TR-FRET Mcl-1/Noxa peptide binding, 2 h. inhibition, % at 21.7 µM;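 active means compounds that cut the protein-peptide binding signal by more than 50% relative to plate controls in a single-dose test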;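 further: His-tagged Mcl-1 with rhodamine Noxa BH3 peptide and terbium anti-His antibody; 0% = Mcl-1 plus Noxa peptide wells and 100% = peptide-only wells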
MCL1-BIM inh = inhibitors of MCL1 binding to BIM-BH3, primary screen, biochemical, fluorescence polarization. 320,000 tested, 0.68% active. Induced myeloid leukemia cell differentiation protein Mcl-1 (Homo sapiens), Q07820. GST-MCL1 / FITC-Bim-BH3 fluorescence polarization. inhibition, % at 10.9 µM. AID 2057, 2009;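 active means inhibition above the mean inhibition of all tested compounds plus 3 SD, set per campaign, cut at about 40% in these data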;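 further: 0% = DMSO wells and 100% = unlabeled Bim-BH3 peptide control; higher means more loss of mP so more displacement of Bim peptide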
* = called active by the depositor; . = no result given.

SMILES | GLD-1 RNA inh | BCLXL inh | Mcl1 Bid PPI | Bim-Mcl-1 | Mcl1-Noxa inh | MCL1-BIM inh
O=S(=O)(c1ccc(NC(=S)NCc2cccnc2)cc1)N1CCCCC1 | 5 | 7 | 96* | . | 20 | 3
COc1ccc(/C=N/NC(=O)c2ccc(Cn3cc([N+](=O)[O-])cn3)o2)cc1O | 0 | 5 | -9 | 2 | 15 | 1
O=C1NCCSC1c1ccccc1 (stereo not drawn) | 1 | 0 | . | . | . | 3
COc1ccc(OC)c(CCNC(=O)Cn2sc3nc(C)cc(C)c3c2=O)c1 | 1 | 2 | -19 | -10 | 56* | 16
Cc1c(NC(=S)NC(NC(=O)C(C)C)C(Cl)(Cl)Cl)c(=O)n(-c2ccccc2)n1C (stereo not drawn) | -5 | 3 | 96* | -3 | 2 | 6
CCCCn1c(NCc2ccc(N(C)C)cc2)nc2ccccc21 | 1 | 0 | -30 | . | 89* | 0
O=C(CN(c1ccc(F)cc1)S(=O)(=O)c1ccccc1)NC1CCCCCC1 | 2 | -1 | . | . | . | 0
CCc1nccn1S(=O)(=O)c1cc(OC)ccc1OC | 4 | 4 | . | . | . | 7
Cc1nnc(N2C(=O)C(O)=C(C(=O)c3ccco3)C2c2ccc(C(C)(C)C)cc2)s1 (stereo not drawn) | 32* | 33* | -19 | 0 | 3 | 31
COc1ccc(C)cc1Nc1n[n+](C)c(-c2ccc(O)cc2O)s1 | -4 | 1 | . | . | . | 8
COc1ccc(N2CCN(Cc3oc(CO)cc(=O)c3O)CC2)cc1 | 22 | 53* | -98 | 16 | -10 | 42*
COc1ccc(OC(=O)CCN2C(=O)C3C4C=CC(C4)C3C2=O)cc1 (stereo not drawn) | 6 | 4 | -45 | -4 | 5 | 9
O=C(c1ccco1)N1CCN(C(c2ccc(F)cc2)c2nnnn2Cc2cccs2)CC1 (stereo not drawn) | 5 | 5 | 62* | -3 | 25 | 3
Nc1nn2cc(-c3ccc(Br)cc3)nc2c2ccccc12 | 6 | 1 | 9 | . | 17 | 2
Cc1ccc(S(=O)(=O)Nc2ccc(NC(=O)Nc3cccc(C(F)(F)F)c3)cc2)cc1 | 11 | 1 | -9 | 0 | 13 | -3
CCc1ccc(N2CC(C(=O)Nc3cccc(S(=O)(=O)N4CCCC4)c3)CC2=O)cc1 (stereo not drawn) | 3 | -4 | . | . | . | -8
O=C(CN1CCN(C(=O)C2CCCO2)CC1)Nc1ccc(Cl)cc1 (stereo not drawn) | -3 | 2 | . | . | . | 3
CCOC(=O)c1c(C)oc2c1c(C(c1ccncc1)N1CCOCC1)c(O)c1ccccc12 (stereo not drawn) | -2 | 23 | 82* | -1 | 98* | 13
COc1ccc2c(c1O)Cc1ccccc1C2=O | 9 | 23 | 2 | 0 | 52* | 21
COc1cc(NC(=S)NC(=O)c2ccccc2F)ccc1NC(=O)c1ccco1 | 7 | 7 | 53* | -7 | 32 | 12
CCN(CC)CCn1c2ccc(F)cc2c2nc(C)sc21 | 4 | 2 | 53* | 9 | 42 | 1
O=C(N/N=C1/C(=O)c2cccc3cccc1c23)c1ccc(Cl)cc1 | 5 | 57* | 88* | -5 | 26 | 46*
O=C(NC1CCCCCCC1)c1ccc(Br)cc1 | 28 | 68* | . | . | . | 52*
Cc1ccc(Cn2c(SCC(=O)N/N=C/c3ccc(C)o3)nc3ccccc32)cc1 | 4 | 0 | 52* | -2 | 23 | 0
O=C(COC(=O)/C=C/c1ccc(Cl)cc1Cl)NCC1CCCO1 (stereo not drawn) | 2 | . | . | . | . | .
SMILES | GLD-1 RNA inh | BCLXL inh | Mcl1 Bid PPI | Bim-Mcl-1 | Mcl1-Noxa inh | MCL1-BIM inh
CCN(CC)C(=O)C1CCCN(Cc2cccc(F)c2)C1 (stereo not drawn) | 2 | 6 | 64* | -3 | 34 | 7
COc1ccc(C2C(C(=O)/C=C/c3ccco3)=C(O)C(=O)N2CCN2CCOCC2)cc1 (stereo not drawn) | 9 | 23 | -47 | 4 | 19 | 21
Cc1ccc(NC(=O)c2ccc3c(c2)C(=O)N(c2cc(C)ccc2C)C3=O)nc1 | -3 | 3 | . | . | . | 13
COc1ccc2nc(S(=O)Cc3ncc(C)c(OC)c3C)[nH]c2c1 (stereo not drawn) | 3 | 10 | 11 | -1 | 84* | 20
Cc1ccc(S(=O)(=O)c2nc(-c3ccccc3Cl)oc2N(C)C)cc1 | 4 | -3 | . | . | . | 11
CC1(C)Cc2c(c(-c3ccco3)nc3sc4c(NCCO)ncnc4c23)CO1 | -1 | 4 | 6 | 3 | 54* | 1
COC(=O)c1ccc(-c2nc3cc(Cl)c(N)cc3s2)cc1 | -3 | 0 | 91* | 0 | 0 | 1
CC(C)c1nc2sc3c(=O)[nH]c(=S)[nH]c3c2c2c1CCC2 | . | . | 11 | 0 | 81* | .
COc1ccc(CNS(=O)(=O)c2ccc(F)c(C(=O)Nc3ccc(OC)cc3)c2)cc1 | 5 | 2 | -12 | -2 | 53* | 1
Cc1cnc(C(=O)OCc2nc3ccsc3c(=O)[nH]2)cn1 | 14 | 30* | . | . | . | 36
CCOC(=O)c1nnn(CC(=O)NC(=O)Nc2ccccc2)c1C(=O)OCC | 18 | 53* | -4 | -1 | -6 | 28
Cc1cc2cc(CNC(=O)c3cc4ccccc4o3)ccc2n1C | 39* | 31* | -87 | -4 | -47 | 32
CCN(CC)c1ccc(NC(=O)c2cnn(CC)c2)cc1 | -9 | -2 | 18 | -3 | 66* | 2
Cc1cccc(NCc2nc3ccccc3n2C)c1 | 5 | -3 | -25 | 0 | 6 | -11
Cc1ccc(C)c(NC(=O)CN(C)C(=O)C2=NNC(=O)CC2)c1 | 3 | . | . | . | . | .
CCCOc1ccccc1-c1nc2c([nH]1)c(=O)[nH]c(=O)n2C | 15 | 35* | -21 | -3 | 16 | 32
NC(=O)C1CCN(C(=O)NC(=O)c2ccccc2)CC1 | 4 | 5 | . | . | . | 5
COC(=O)C(N)Cc1ccc(O)cc1 (stereo not drawn) | -1 | -1 | -37 | 2 | 6 | 0
COC(=O)CC1Sc2ccccc2NC1=O (stereo not drawn) | -1 | 9 | -25 | -3 | 14 | 12
COc1cc(C)ccc1OCCCCN1CC(C)OC(C)C1 (stereo not drawn) | 5 | 8 | 52* | -2 | 29 | 5
O=c1cc(CO)oc(C(Nc2ccccn2)c2cccc(F)c2)c1O (stereo not drawn) | 3 | 9 | 46 | 0 | 52* | 31
CCCC[n+]1ccn(C2=C([O-])c3ccccc3C(=O)/C2=N\S(=O)(=O)c2ccccc2)c1 | 5 | 1 | -12 | -3 | -6 | 0
CCCNC(=O)/C(C#N)=C1\N=C(NC(=O)c2cccs2)c2ccccc21 | 0 | 4 | . | . | . | 4
CC(CCc1ccccc1)NC(=O)C(Cc1ccccc1)NC(N)=O (stereo not drawn) | 3 | 1 | . | . | . | 8
COc1cc(C2Nc3cccc4cccc(c34)N2)ccc1O | 8 | 9 | . | . | . | 13

Assay outcomes as filed in PubChem.
